According to PubChem BioAssay AID624481 (The Scripps Research Institute Molecular Screening Center, 2012):
Calls of active or inactive are those of the source. Rule as the data show it: active = inhibition above about 50%; inactive = the rest.

target: Prolyl endopeptidase-like (Mus musculus) (UniProt Q8C167); assay: mouse PREPL enzyme inhibition by screening hits – biochemical, gel-based competitive ABPP, fluorescence, HTS hits, PREPL inhibitor project (AID 624481); conditions: purified mouse PREPL, at 20 µM, hits give high values
Sequence (Q8C167 whole entry, looked up): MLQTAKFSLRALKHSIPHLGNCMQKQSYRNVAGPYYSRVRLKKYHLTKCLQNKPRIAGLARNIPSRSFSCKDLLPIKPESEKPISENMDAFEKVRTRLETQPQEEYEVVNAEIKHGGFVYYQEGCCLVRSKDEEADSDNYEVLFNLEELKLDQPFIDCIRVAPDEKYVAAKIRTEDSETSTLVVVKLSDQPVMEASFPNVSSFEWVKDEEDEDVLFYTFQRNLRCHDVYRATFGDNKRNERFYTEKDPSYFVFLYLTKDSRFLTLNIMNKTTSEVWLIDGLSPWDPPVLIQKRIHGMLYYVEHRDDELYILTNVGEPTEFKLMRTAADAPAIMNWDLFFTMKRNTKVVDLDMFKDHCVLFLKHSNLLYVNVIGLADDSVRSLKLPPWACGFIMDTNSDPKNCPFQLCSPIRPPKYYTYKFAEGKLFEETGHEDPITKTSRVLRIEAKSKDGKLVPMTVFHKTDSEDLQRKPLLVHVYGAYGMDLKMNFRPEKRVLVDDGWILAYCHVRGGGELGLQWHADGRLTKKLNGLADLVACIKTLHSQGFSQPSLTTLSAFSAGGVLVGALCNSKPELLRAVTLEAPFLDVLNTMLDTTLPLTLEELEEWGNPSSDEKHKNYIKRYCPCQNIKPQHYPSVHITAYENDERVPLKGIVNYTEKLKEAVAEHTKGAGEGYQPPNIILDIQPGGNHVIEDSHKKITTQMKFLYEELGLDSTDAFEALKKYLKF

| SMILES | inhibition |
| --- | --- |
| Cc1ccc(C[n+]2c(-c3ccc(C)cc3)cc(-c3ccc(C)cc3)cc2-c2ccc(C)cc2)cc1 | 1% (inactive) |
| Clc1ccc(C[n+]2c(-c3ccccc3)cc(-c3ccccc3)cc2-c2ccccc2)cc1 | -51% (inactive) |
| COc1ccc2[nH]c(C)c(CCNCc3cc(OC)c4c(c3)OCO4)c2c1 | -15% (inactive) |
| C=CCn1c(O)c(C(CC)=NCc2ccc3c(c2)OCO3)c(=O)[nH]c1=O | 32% (inactive) |
| C=CCn1c(O)c(C(CC)=NCCc2c[nH]c3ccccc23)c(=O)[nH]c1=O | 43% (inactive) |
| CCOc1cccc(=NC2CCCCC2)c2c(C)[nH]c(C)c12 | 13% (inactive) |
| Cc1ccc(CN2CCSc3ccc(C(=O)N4CCC5(CC4)OCCO5)cc32)cc1 | -8% (inactive) |
| COc1ccc2[nH]c(C)c(CCNCc3cn(C)c4ccccc34)c2c1 | 16% (inactive) |
| CC(C)Cc1[nH]c(=O)c(C#N)c2c1CCC2 | 57% (active) |
| O=C(c1ccc2c(c1)N(Cc1ccccc1)CCS2)N1CCC2(CC1)OCCO2 | -19% (inactive) |
| C1=C(c2c[nH]c3ccccc23)CCNC1 | -17% (inactive) |
| Brc1ccc(-[n+]2c(-c3ccccc3)cc(-c3ccccc3)cc2-c2ccccc2)cc1 | -32% (inactive) |
| NC(N)=NN=Cc1ccc(N(c2ccccc2)c2ccccc2)cc1 | -64% (inactive) |
| O=C(c1ccc2c(c1)N(Cc1ccc(F)cc1)CCS2)N1CCC2(CC1)OCCO2 | -13% (inactive) |
